Laboratory results as given in the supplement of paper PMC6607015.
Where a name gives a salt, the structure may show the parent alone.

Legend:
Settings in all cases: compound concentration in added solution (µM; 5 µl added to 20 µl cells): 10; 18 h
A431 [1] = assay: LBPA endosome anti-LBPA integrated intensity (sum per cell), Z-score; higher = more LBPA staining
Outline: (§1)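 After 18 h on 5 µl of 10 µM compound solution in duplicate 384-well imaging plates, HeLa MZ or A431 cells, seeded at 3,500 per well in 20 µl, were fixed with 4% PFA. They were then labelled with 6C4 anti-LBPA antibody, filipin, propidium iodide and CellTracker green, and four 20× fields were recorded per well. Integrated LBPA or filipin intensity per cell, whole-cell or within LBPA endosomes, came from MetaXpress segmentation and was normalised to Z-scores in AcuityXpress.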

HeLa MZ [2] = assay: as above
Outline: as §1

A431 [3] = assay: whole-cell filipin (free cholesterol) integrated intensity, Z-score; higher = more cholesterol staining
Outline: as §1

HeLa MZ [4] = assay: as above
Outline: as §1

A431 [5] = assay: filipin (cholesterol) integrated intensity within LBPA endosomes, Z-score; higher = more cholesterol in LBPA endosomes
Outline: as §1

HeLa MZ [6] = assay: as above
Outline: as §1

Structure (SMILES)	LBPA endosome anti-LBPA integrated intensity (z-score) (A431 [1])	LBPA endosome anti-LBPA integrated intensity (z-score) (HeLa MZ [2])	whole-cell filipin (z-score) (A431 [3])	whole-cell filipin (z-score) (HeLa MZ [4])	filipin (z-score) (A431 [5])	filipin (z-score) (HeLa MZ [6])
CC(=O)O[C@]1(C(C)=O)CC[C@H]2[C@@H]3C=C(C)C4=CC(=O)CC[C@]4(C)[C@H]3CC[C@@]21C [Megestrol acetate]	-0.482	-1.05	-0.244	0.402	-0.317	-0.342
CC(=O)c1ccc2c(c1)N(CCCN(C)C)c1ccccc1S2 [Acetopromazine maleate salt]	1.92	2.14	0.736	-0.149	1.18	1.7
O=c1[nH]c(=O)n([C@H]2C[C@H](O)[C@@H](CO)O2)cc1I [Idoxuridine]	-0.506	0.506	-0.368	0.357	-0.479	-0.063
CCN(CC)CCOCCOC(=O)C1(c2ccccc2)CCCC1 [Carbetapentane citrate]	0.618	1.63	0.819	0.39	0.894	0.461
Cc1ccc(NC(=O)c2ccc(CN3CCN(C)CC3)cc2)cc1Nc1nccc(-c2cccnc2)n1 [Imatinib]	3.97	1.01	2.96	3.48	4.02	3.74
C[C@]12C[C@H](O)[C@H]3[C@@H](CCC4=CC(=O)CC[C@@]43C)[C@@H]1CC[C@@H]2C(=O)CO [Corticosterone]	-0.334	0.522	-0.492	-0.633	-0.326	-0.407
CC(=O)OCC(=O)[C@@]1(O)[C@H](C)C[C@H]2[C@@H]3CCC4=CC(=O)C=C[C@]4(C)[C@@]3(F)[C@@H](O)C[C@@]21C [Dexamethasone acetate]	-0.279	-0.245	-0.619	-0.504	-0.34	-0.593
Cc1c(C)c2c(c(C)c1O)CCC(C)(COc1ccc(CC3SC(=O)NC3=O)cc1)O2 (centres undefined) [Troglitazone]	-0.514	-0.51	-0.29	-0.287	-0.459	-0.355
CC[C@H](C)C(=O)O[C@H]1CCC=C2C=C[C@H](C)[C@H](CC[C@@H]3C[C@@H](O)CC(=O)O3)[C@H]21 [Mevastatin]	-1.03	-2.17	-1	-0.345	-0.746	-0.0775
O=C(NC(Cc1cc(=O)[nH]c2ccccc12)C(=O)O)c1ccc(Cl)cc1 (centres undefined) [Rebamipide]	-0.421	-0.707	-0.0406	0.196	-0.423	-0.367
CN[C@H](CC(C)C)C(=O)N[C@H]1C(=O)N[C@@H](CC(N)=O)C(=O)N[C@H]2C(=O)N[C@H]3C(=O)N[C@H](C(=O)N[C@H](C(=O)O)c4cc(O)cc(O)c4-c4cc3ccc4O)[C@H](O)c3ccc(c(Cl)c3)Oc3cc2cc(c3O[C@@H]2O[C@H](CO)[C@@H](O)[C@H](O)[C@H]2O[C@H]2C[C@](C)(N)[C@H](O)[C@H](C)O2)Oc2ccc(cc2Cl)[C@H]1O [Vancomycin hydrochloride]	-0.435	-0.0824	-0.355	-0.041	-0.42	-0.35
CC/C(=C(/CC)c1ccc(O)cc1)c1ccc(O)cc1 [Diethylstilbestrol]	-0.432	-0.702	-0.0535	-0.813	-0.37	-0.493
CO[C@@H]1[C@@H](O[C@@H]2O[C@H](C)[C@@H](O[C@H]3C[C@@](C)(O)[C@@H](OC(=O)CC(C)C)[C@H](C)O3)[C@H](N(C)C)[C@H]2O)[C@@H](CC=O)C[C@@H](C)[C@@H](O)/C=C/C=C/C[C@@H](C)OC(=O)C[C@H]1OC(C)=O [Josamycin]	0.115	-0.222	-0.459	-0.645	-0.106	-0.348
OC(c1cc(C(F)(F)F)nc2c(C(F)(F)F)cccc12)C1CCCCN1 (centres undefined) [Mefloquine hydrochloride]	2	-0.429	0.872	-0.477	1.56	1.56
CC(C)(Sc1cc(C(C)(C)C)c(O)c(C(C)(C)C)c1)Sc1cc(C(C)(C)C)c(O)c(C(C)(C)C)c1 [Probucol]	-0.46	-0.408	-0.766	-0.622	-0.482	-0.445
Nc1ncnc2c1ncn2C1OC(COP(=O)(O)O)C(O)C1O (centres undefined) [Adenosine 5'-monophosphate monohydrate]	-0.591	0.12	-0.666	0.0121	-0.493	-0.612
C[C@@H]1C[C@H]2[C@@H]3CCC4=CC(=O)C=C[C@]4(C)[C@@]3(Cl)[C@@H](O)C[C@]2(C)[C@@]1(OC(=O)c1ccco1)C(=O)CCl [Mometasone furoate]	-0.183	0.598	-0.317	1.11	-0.214	0.7
COc1ccc2c(c1)c(CC(=O)O)c(C)n2C(=O)c1ccc(Cl)cc1 [Indomethacin]	-0.426	0.408	-0.694	-0.518	-0.524	-0.49
CC(=O)Nc1ccc(O)cc1 [Acetaminophen]	-0.388	0.0073	-0.156	-0.518	-0.48	-0.412
CNCCCC12CCC(c3ccccc31)c1ccccc12 [Maprotiline hydrochloride]	1.93	0.295	1.09	1.4	2.92	3.38
CS(=O)(=O)OCCCCOS(C)(=O)=O [Busulfan]	-0.537	-0.499	-0.466	0.544	-0.535	-0.476
CCC[C@@H]1C[C@@H](C(=O)N[C@@H]([C@H]2O[C@H](SC)[C@H](O)[C@@H](O)[C@H]2O)[C@H](C)Cl)N(C)C1 [Clindamycin hydrochloride]	-0.543	-0.18	-0.979	-0.574	-0.567	-0.563
CC[C@H]1OC(=O)[C@H](C)[C@@H](O[C@H]2C[C@@](C)(OC)[C@@H](O)[C@H](C)O2)[C@H](C)[C@@H](O[C@@H]2O[C@H](C)C[C@H](N(C)C)[C@H]2O)[C@](C)(O)C[C@@H](C)/C(=N\OCOCCOC)[C@H](C)[C@@H](O)[C@]1(C)O [Roxithromycin]	-0.396	0.565	0.114	0.214	-0.261	0.0396
CCCCN1CCCCC1C(=O)Nc1c(C)cccc1C (centres undefined) [Bupivacaine hydrochloride]	-0.317	-0.117	-0.729	-0.969	-0.543	-0.511
